# Measurements reported in PubChem BioAssay AID504381 (The Scripps Research Institute Molecular Screening Center, 2011).
# Unmarked numbers belong to inactive results. The rule behind the calls is not given here.
# Tested on: BZP Rat Brain Site
# Experiment: radioligand displacement at receptors and transporters – biochemical, PDSP panel, Set 2, late-stage follow-up (AID 504381)
# Settings: PDSP radioligand binding panel, at 10 µM, stronger effect = higher value
smiles,measurement,value
CC(=O)c1ccc2c(c1)Nc1ccccc1S2,inhibition,11.4%
